We go through 10 molecules from PubChem BioAssay (NCATS).

The target of test [1] is Thyrotropin-releasing hormone receptor (Homo sapiens) (UniProt P34981). Nature of the test: qHTS for Small Molecule Agonists and Allosteric Enhancers of Human TRH Receptor: Validation Screen for Agonists (AID 493127;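 active = calcium activation more than 3 SD above the typical response in the agonist read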;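 note: intracellular calcium rise by fluo-8 fluorescence before TRH EC20 addition; 0% is about no effect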). The settings on record: TRH receptor agonist cell assay; at 2 µM; stronger effect = higher value. An outline of the steps: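 Cells 2000/well, 10% FCS, 18 h 33.5C/5% CO2 → fluo-8 Ca dye, RT 30 min–1.5 h → FDSS baseline 10 × 1 s → compound added → 230 cycles (1 s/cycle) agonist mode. TRH controls.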

The nature of test [2]: Nrf2 qHTS screen for inhibitors: Validation (AID 493153; active = well fitted inhibition curve with a large enough effect in the main read-out, with a control signal flat, not every such curve was filed as active). The settings on record: A549 ARE-Fluc reporter, 18-24 h; Potency: luciferase luminescence; viability change: measured here: cytotoxicity max response; luciferase luminescence, at 46.1 µM (top of the series). Put shortly: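 Luminescence from an ARE-firefly luciferase reporter in A549 cells gives Nrf2 inhibition; an earlier CellTiter-Fluor fluorescent read flags cytotoxicity. Cells in 5% FBS OPTI-MEM received compound dilution series for 18-24 h at 37°C.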

The nature of test [3]: qHTS for Inhibitors of Cell Surface uPA Generation: Validation Assay (AID 493164). Note: 0% is about no effect. The settings on record: mouse cells, plasminogen activation; series mostly up to 38.3 µM. Put shortly:
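RAW 264.7 cells (4000/well) were plated overnight, then exposed for 18 h at 37 C, 5% CO2 to compounds in a 7-point 1:5 titration (2.45 nM–38.3 uM final). Intracellular ATP was read by ATP-Lite luminescence.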

Test [4] deals with Galactokinase (Homo sapiens) (UniProt P51570). Nature of the test: qHTS Validation Assay for Inhibitors of Human Galactokinase (GALK) (AID 493189). Note: 0% is about no effect. Conditions: purified human GALK enzyme activity, qHTS 7-point titration; series mostly up to 57.5 µM. Put shortly:
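5 nM GALK / 100 uM galactose / 35 uM ATP, 20 mM HEPES pH8.0, 5 mM MgCl2, 60 mM NaCl, 1 mM DTT, 0.01% BSA (final). RT 1 h; Kinase-Glo Plus luminescence.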

Test [5] is described as follows: Validation screen for small molecules that induce DNA re-replication in SW480 colon adenocarcinoma cells (AID 504364). Note: 0% is about no effect. The settings on record: DNA re-replication phenotype (high-content imaging); series mostly up to 46.1 µM. An outline of the steps: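 250 cells/well; compound pinned in; 48 hr, 37 C, 5% CO2; Hoechst added, 40 min; nuclear fluorescence imaged, 405 ex / 500-530 em; re-replication scored as increase in high-intensity nuclei.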

Test [6] deals with Peptidyl-prolyl cis-trans isomerase NIMA-interacting 1 (Homo sapiens) (UniProt Q13526). Nature of the test: qHTS Validation Assay to Find Inhibitors of Pin1 (AID 504536; active = well fitted inhibition curve with a large enough effect in the polarisation, with a control signal flat, not every such curve was filed as active; the % refers to the polarisation;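 note: 0% = full Pin1 enzyme wells and -100% = no-enzyme wells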). Conditions: Pin1 fluorescence polarization peptide binding assay; series mostly up to 57.5 µM. An outline of the steps: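 Fluorescence polarization competition: compounds (titration) displace HiFluor-488-labeled Pin1-1b peptide from Pin1 (0.3 uM final) in pH 7.5 HEPES buffer with DTT, 10 min at room temperature; %Activity normalized to no-enzyme wells, curves fitted.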

Test [7] deals with Phosphoglycerate kinase, glycosomal (Trypanosoma brucei brucei) (UniProt P07378). Nature of the test: qHTS Validation Assay to Find Inhibitors of Phosphoglycerate Kinase (AID 504547).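 Note: control wells lack PGK and mark full inhibition.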 Conditions: enzymatic PGK inhibition, coupled luminescence read-out; series mostly up to 57.5 µM. An outline of the steps:
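PGK activity was coupled to GAPDH (100nM final), which generates the unstable substrate 1,3-bisphosphoglycerate in-well. Reactions ran 60 minutes at room temperature in 100mM TEA pH 7.6, 5mM MgCl2, 0.01% Tween-20, then Kinase-Glo Plus luminescence was read.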

Test [8] deals with phosphoglycerate mutase (Leishmania major) (UniProt Q4Q090). Nature of the test: qHTS Validation Assay to Find Inhibitors of Phosphoglycerate Mutase (AID 504548). Note: % is set by controls: 0 for no effect and ±100 for the full control effect. Conditions: biochemical enzyme activity; series mostly up to 57.5 µM. Put shortly:
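Lm PGAM 1.25nM final; 100 mM TEA pH 7.6, 5 mM MgCl2, 0.01% Tween-20; 45 min RT; Kinase-GloPlus, 10 min; end-point luminescence. Enzyme-free wells as negative controls.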

Test [9] in a line: qHTS for Inhibitors of ATXN expression: Validation (AID 588378). Note: nearly all actives have a fitted effect of over 75% in size. Note: potency is the fitted concentration of half-maximal effect. Conditions: cell-based ATXN2 expression reporter assay, luminescence; series mostly up to 57.1 µM. Put shortly: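 Compounds were pinned onto attached HEK293 cells carrying an ATXN2-firefly luciferase construct and incubated 24 hrs at 37 degrees C. Each well then received a fluorescent viability reagent followed by luciferase substrate for end-point luminescence.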

Test [10] deals with Ubiquitin carboxyl-terminal hydrolase 1 (Homo sapiens) (UniProt O94782). Nature of the test: Inhibitors of USP1/UAF1: Pilot qHTS (AID 504865). Note: nearly all actives have a fitted effect of over 35% in size. Note: potency is the fitted concentration of half-maximal effect. Conditions: purified USP1/UAF1, Ub-rhodamine cleavage fluorescence; series mostly up to 114 µM. An outline of the steps:
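In 50mM HEPES pH 7.8 containing 0.5mM EDTA, 1mM TCEP, 0.1 mg/ml BSA and 0.01% Tween-20, 1nM USP1/UAF1 is exposed to compound for 15 min, then Ub-Rho (150nM final) is added and fluorescence is read over time.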

Test [11] deals with Glucocorticoid receptor (Homo sapiens) (UniProt P04150). Nature of the test: qHTS assay for small molecule agonists of glucocorticoid receptor signaling (AID 588532; active = well fitted curve in the direction sought with a large enough effect in the signal ratio, with a control signal flat; the % refers to the signal ratio;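 note: 100% = dexamethasone at 0.1 µM and 0% = DMSO only wells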). Conditions: HeLa MMTV-bla, beta-lactamase ratio, agonist, 18 h; activation: stronger effect = higher value, percent of dexamethasone control, DMSO zero. An outline of the steps:
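HeLa GRE-bla reporter cells; 18 h compound exposure at 37 C; 2 h CCF4 loading at room temperature; fluorescence at 460 and 530 nm; EC50 by Hill equation.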

Test [12] in a line: qHTS assay for small molecule antagonists of peroxisome proliferator-activated receptor delta signaling (AID 588535; active = well fitted inhibition curve with a large enough effect in the signal ratio, with a control signal flat, not every such curve was filed as active; the % refers to the signal ratio;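 for max response: cells co-treated with a PPAR-delta agonist as stimulator during compound exposure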). The settings on record: HEK293T PPARd-UAS-bla, beta-lactamase FRET ratio, 18 h; 460 nm channel. Put shortly: (§1)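 Antagonist-mode beta-lactamase reporter (GeneBLAzer PPAR-delta-UAS-bla) in HEK293T cells, 2% charcoal/dextran FBS, 4000 cells/well. Compound titrations, 18 h at 37 C; CCF4 ratio read, IC50 and efficacy from Hill fits.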

Test [13] has as its target Peroxisome proliferator-activated receptor delta (Homo sapiens) (UniProt Q03181). The test is described as above. Conditions: HEK293T PPARd-UAS-bla, beta-lactamase FRET ratio, 18 h; series mostly up to 76.7 µM. Put shortly: as §1
A short description of test [14]: qHTS for Inhibitors of ATXN expression: Validation of Cytotoxic Assay (AID 588349). Note: % is set by controls: 0 for no effect and ±100 for the full control effect. The settings on record: cytotoxicity counter-screen for ATXN expression inhibitors, cell viability; series mostly up to 57.1 µM. Put shortly: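 Read-out: ATP-based luminescence (CellTiter Glo) reflecting viability of HEK293 cells after 72 hr incubation at 37 degrees C with a concentration series of each compound.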

For test [15], the target named is Estrogen receptor (Homo sapiens) (UniProt P03372). Nature of the test: qHTS assay for small molecule antagonists of estrogen receptor alpha signaling (AID 588513; active = well fitted curve in the direction sought with a large enough effect in the signal ratio, with a control signal flat, not every such curve was filed as active; the % refers to the signal ratio; note: % is set by controls: 0 for no effect and ±100 for the full control effect). Conditions: ER-alpha-UAS-bla HEK293, beta-lactamase ratio, antagonist mode; series mostly up to 76.9 µM. Put shortly:
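Fluorescence from CCF4 substrate after 2 h at room temperature gave reporter activity; cells had been exposed to compound and 0.5nM 17-beta-estradiol for 18 h at 37 C. Hill-equation fitting yielded IC50 and maximal response.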

Test [16] has the same target. Nature of the test: qHTS assay for small molecule agonists of estrogen receptor alpha signaling (AID 588514; calls by dose curve;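 note: 0% = vehicle only and 100% = reference agonist; nearly all actives have a fitted effect of over 70% in size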). Conditions: ER-alpha-UAS-bla HEK293, beta-lactamase ratio, 18 h; series mostly up to 76.8 µM. An outline of the steps: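 Cells were plated at 5000/well, incubated 4 hrs at 37 C, dosed with compound titration series, incubated 18 hrs at 37 C, loaded with CCF4 dye for 2 hrs at RT, then fluorescence was read.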

For test [17], the target named is Glucocorticoid receptor (Homo sapiens) (UniProt P04150). Nature of the test: qHTS assay for small molecule antagonists of glucocorticoid receptor signaling (AID 588533; active = well fitted inhibition curve with a large enough effect in the signal ratio, with a control signal flat, not every such curve was filed as active; the % refers to the signal ratio;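 note: cells stimulated with 2 nM dexamethasone as agonist; % is set by controls: 0 for no effect and ±100 for the full control effect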). The settings on record: HeLa MMTV-bla, GRE beta-lactamase ratio, antagonist mode, 18 h; series mostly up to 76.8 µM. An outline of the steps: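 Antagonist-mode qHTS: compound titrations added to GRE-bla HeLa cells, then dexamethasone 2 nM final; 18 h, 37 C. CCF4 FRET fluorescence normalized to dexamethasone and DMSO; IC50 from Hill fit.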

Inconclusive results are not listed. Activity calls are given as the source filed them. Unless noted, calls come from the whole dose curve; as a rule, active = well fitted curve in the direction sought with a large enough effect; inconclusive = small, poorly fitted or top-dose-only effect, or another doubt; inactive = no such curve, though single readings can be large; an effect the other way counts as inactive or inconclusive.

Chain of Estrogen receptor (Homo sapiens) (P03372 whole entry, looked up): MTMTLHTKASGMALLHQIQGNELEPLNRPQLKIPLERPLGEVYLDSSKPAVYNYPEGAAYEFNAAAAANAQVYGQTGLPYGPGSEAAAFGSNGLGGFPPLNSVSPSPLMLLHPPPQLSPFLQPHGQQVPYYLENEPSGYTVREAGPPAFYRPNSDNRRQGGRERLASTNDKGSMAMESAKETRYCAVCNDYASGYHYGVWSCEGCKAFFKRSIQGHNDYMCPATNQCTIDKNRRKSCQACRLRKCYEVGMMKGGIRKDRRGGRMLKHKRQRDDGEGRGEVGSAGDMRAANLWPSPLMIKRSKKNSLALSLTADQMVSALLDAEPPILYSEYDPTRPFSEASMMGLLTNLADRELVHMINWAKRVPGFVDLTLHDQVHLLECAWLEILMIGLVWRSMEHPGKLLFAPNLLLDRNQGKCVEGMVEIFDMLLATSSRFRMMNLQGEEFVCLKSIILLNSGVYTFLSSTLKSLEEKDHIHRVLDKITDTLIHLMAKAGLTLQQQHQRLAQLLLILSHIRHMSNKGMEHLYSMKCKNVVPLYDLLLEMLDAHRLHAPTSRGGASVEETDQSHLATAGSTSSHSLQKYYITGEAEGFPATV
Chain of Peptidyl-prolyl cis-trans isomerase NIMA-interacting 1 (Homo sapiens) (Q13526 whole entry, looked up): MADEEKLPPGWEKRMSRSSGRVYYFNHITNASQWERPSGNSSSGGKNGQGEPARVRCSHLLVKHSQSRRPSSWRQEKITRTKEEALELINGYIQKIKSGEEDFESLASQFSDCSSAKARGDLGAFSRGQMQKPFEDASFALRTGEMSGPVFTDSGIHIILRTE
Chain of Galactokinase (Homo sapiens) (P51570 whole entry, looked up): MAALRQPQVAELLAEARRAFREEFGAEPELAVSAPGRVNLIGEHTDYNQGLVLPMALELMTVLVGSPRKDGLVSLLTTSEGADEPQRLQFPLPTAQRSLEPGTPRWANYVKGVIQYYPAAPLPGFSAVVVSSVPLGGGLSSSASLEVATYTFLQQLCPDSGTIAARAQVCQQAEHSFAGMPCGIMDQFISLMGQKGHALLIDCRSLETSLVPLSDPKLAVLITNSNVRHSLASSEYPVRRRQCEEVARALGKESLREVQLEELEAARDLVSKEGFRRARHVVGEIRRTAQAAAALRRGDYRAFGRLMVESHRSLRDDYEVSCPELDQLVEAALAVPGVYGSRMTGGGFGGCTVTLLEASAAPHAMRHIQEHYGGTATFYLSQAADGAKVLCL
Chain of Ubiquitin carboxyl-terminal hydrolase 1 (Homo sapiens) (O94782 whole entry, looked up): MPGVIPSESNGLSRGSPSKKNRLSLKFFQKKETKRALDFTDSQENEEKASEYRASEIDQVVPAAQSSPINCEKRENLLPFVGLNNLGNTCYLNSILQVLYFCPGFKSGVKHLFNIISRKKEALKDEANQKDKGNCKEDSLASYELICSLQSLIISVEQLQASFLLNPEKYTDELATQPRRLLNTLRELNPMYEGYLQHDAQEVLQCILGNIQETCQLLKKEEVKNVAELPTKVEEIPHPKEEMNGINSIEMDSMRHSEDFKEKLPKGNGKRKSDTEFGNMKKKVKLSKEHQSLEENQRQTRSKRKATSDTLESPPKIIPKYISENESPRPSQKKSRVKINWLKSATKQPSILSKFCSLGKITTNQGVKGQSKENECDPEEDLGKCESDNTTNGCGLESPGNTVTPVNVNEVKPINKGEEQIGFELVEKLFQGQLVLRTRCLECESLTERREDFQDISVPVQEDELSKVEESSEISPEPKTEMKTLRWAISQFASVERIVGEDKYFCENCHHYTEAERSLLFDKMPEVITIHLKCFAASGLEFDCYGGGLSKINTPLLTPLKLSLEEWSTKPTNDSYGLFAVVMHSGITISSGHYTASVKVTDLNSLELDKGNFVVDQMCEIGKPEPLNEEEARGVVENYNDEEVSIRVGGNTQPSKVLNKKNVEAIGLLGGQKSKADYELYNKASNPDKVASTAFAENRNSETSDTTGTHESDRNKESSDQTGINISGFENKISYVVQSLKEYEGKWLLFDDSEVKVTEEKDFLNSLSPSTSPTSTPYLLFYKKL
Chain of Thyrotropin-releasing hormone receptor (Homo sapiens) (P34981 whole entry, looked up): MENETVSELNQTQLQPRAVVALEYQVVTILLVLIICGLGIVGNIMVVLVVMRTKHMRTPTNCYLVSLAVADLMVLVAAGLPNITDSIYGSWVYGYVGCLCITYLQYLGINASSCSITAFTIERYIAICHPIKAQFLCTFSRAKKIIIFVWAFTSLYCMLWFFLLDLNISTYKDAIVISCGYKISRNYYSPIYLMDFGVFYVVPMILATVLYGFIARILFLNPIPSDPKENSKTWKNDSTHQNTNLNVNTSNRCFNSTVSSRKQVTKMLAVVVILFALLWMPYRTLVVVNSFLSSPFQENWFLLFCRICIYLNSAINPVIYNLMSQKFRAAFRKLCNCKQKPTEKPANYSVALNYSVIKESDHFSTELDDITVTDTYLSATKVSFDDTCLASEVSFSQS
Chain of Peroxisome proliferator-activated receptor delta (Homo sapiens) (Q03181 whole entry, looked up): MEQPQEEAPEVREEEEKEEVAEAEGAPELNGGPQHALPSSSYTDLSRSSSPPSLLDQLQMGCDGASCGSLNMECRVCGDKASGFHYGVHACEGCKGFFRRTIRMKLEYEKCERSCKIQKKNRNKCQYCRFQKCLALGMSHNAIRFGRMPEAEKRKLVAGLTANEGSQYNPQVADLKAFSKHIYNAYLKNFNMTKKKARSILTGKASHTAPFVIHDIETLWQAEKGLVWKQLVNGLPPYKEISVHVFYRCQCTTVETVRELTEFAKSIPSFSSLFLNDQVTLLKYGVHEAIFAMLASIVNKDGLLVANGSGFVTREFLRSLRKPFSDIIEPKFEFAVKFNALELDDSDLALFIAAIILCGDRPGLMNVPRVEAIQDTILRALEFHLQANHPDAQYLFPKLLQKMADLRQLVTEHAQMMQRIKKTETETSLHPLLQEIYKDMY
Chain of phosphoglycerate mutase (Leishmania major) (Q4Q090 1-553): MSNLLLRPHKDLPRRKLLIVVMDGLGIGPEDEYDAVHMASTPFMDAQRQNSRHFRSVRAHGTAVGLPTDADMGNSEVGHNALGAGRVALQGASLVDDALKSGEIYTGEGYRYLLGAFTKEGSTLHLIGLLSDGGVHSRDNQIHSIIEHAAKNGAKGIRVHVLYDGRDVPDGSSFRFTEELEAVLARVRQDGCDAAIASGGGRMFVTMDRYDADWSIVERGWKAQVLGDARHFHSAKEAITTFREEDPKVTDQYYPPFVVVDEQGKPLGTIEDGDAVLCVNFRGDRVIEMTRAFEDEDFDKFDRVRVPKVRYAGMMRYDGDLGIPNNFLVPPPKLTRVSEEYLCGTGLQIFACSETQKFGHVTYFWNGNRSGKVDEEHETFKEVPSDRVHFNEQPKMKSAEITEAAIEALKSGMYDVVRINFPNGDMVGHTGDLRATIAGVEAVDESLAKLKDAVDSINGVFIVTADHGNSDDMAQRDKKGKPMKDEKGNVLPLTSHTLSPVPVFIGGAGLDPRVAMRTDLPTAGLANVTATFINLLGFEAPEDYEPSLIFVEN
Chain of Phosphoglycerate kinase, glycosomal (Trypanosoma brucei brucei) (P07378 whole entry, looked up): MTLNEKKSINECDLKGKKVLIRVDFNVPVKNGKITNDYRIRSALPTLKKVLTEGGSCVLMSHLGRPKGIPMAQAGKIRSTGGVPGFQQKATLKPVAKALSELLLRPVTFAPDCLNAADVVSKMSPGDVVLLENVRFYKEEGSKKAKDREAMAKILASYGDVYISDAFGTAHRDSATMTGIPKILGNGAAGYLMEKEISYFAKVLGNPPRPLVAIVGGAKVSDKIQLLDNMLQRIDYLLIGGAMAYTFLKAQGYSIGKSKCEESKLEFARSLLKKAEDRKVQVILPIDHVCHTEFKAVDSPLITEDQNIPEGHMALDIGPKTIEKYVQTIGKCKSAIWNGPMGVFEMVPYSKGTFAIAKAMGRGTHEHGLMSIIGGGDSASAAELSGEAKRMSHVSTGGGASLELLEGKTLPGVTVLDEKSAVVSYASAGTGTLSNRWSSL
Chain of Glucocorticoid receptor (Homo sapiens) (P04150 whole entry, looked up): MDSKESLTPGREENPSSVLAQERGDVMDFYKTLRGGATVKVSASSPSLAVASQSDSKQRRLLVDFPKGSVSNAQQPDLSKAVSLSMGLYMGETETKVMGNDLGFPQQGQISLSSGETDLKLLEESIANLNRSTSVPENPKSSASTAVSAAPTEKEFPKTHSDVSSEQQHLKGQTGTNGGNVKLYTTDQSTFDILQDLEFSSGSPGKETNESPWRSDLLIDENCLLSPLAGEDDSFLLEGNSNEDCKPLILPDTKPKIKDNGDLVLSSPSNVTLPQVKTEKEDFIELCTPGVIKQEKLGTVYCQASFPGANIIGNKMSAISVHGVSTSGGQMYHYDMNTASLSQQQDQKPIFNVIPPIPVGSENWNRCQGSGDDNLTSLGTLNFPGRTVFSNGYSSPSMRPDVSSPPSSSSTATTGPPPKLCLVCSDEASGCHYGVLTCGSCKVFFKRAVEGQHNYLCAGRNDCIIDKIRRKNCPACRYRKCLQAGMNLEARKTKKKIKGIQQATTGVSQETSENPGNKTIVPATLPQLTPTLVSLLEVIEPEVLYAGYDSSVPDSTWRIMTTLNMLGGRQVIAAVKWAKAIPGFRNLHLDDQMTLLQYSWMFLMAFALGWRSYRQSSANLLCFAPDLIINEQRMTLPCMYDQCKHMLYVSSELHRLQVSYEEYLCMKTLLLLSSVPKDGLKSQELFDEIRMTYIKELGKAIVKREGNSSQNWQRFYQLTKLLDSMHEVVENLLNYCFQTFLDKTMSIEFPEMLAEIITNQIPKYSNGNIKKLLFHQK

`C(=C\c1ccccc1)/CN1CCN(C(c2ccccc2)c2ccccc2)CC1`: the activation in test [1] is 0.438% (inactive). For the same molecule, the Potency entry in test [2] and in [9] was “inactive” throughout. Moreover, the viability change in test [2] is -2.4%. For the same molecule, the result in test [3], in test [4], in test [5], in test [6], in [7] and in [8] was inactive.
For the molecule `COc1ccc(CN(CCN(C)C)c2ccccn2)cc1`, the results for the activation in test [1] and in test [11] were 1.25% (inactive) and -0.651% (inactive), respectively. For the same molecule, the Potency entry in test [2] and in [10] was “inactive” each time. Moreover, in test [2], the viability change stood at 0.301%. Besides, the molecule was called inactive in test [3], in [4], in test [5], in test [6], in test [7] and in [8]. Besides, the result in test [13] was inactive. Also, the max response in [12] came to 15.1%.
For the molecule `OCCN1CCN(CC/C=C2/c3ccccc3Sc3ccc(C(F)(F)F)cc32)CC1`, in test [1], the activation is 1.19% (inactive). In addition, the Potency entry in test [2] is “inactive”. Further, the viability change in test [2] was -4.74%. Further, the molecule was classed as inactive in test [3], in test [4], in test [5], in test [6], in test [7] and in [8]. Also, the Potency is 56.2 µM (active) in test [10] and 17.8 µM (active) in test [9].
As for `Cc1nc2c([nH]1)c(=O)n(C)c(=O)n2Cc1ccco1`, the activation in test [1] was 0.812% (inactive). For the same molecule, the Potency entry in test [2] and in test [9] was “inactive” each time. Also, the viability change in test [2] is -1.43%. In addition, the outcome in test [3], in test [4], in test [5], in test [6], in test [7] and in [8] was inactive.
With `CCO/C([O-])=N/c1c[n+](N2CCOCC2)no1`, the activation in [1] was -0.0625% (inactive). Also, the Potency entry in test [2], in [10] and in test [9] was “inactive” throughout. The viability change in [2] turned out to be 7.49%. The molecule was called inactive in [3], in test [4], in test [5], in test [6], in test [7] and in test [8].
For the molecule `Nc1c2c(nc3ccccc13)CCCC2O` (configuration not stated), the activation in test [1] was 1.62% (inactive). The Potency result in test [2], in [10] and in test [9] was “inactive” each time. Besides, in test [2], the viability change was 6.52%. Moreover, the call in test [3], in test [4], in [5], in test [6], in test [7] and in test [8] was inactive.
As for `COc1cc(C(=O)OCCCN2CCCN(CCCOC(=O)c3cc(OC)c(OC)c(OC)c3)CC2)cc(OC)c1OC`, the activation in test [1] is 0.688% (inactive). The Potency entry in [2], in test [10] and in test [9] was “inactive” each time. Moreover, the viability change in [2] was -0.03%. The call in test [3], in [4], in test [5], in test [6], in [7] and in test [8] was inactive.
In the case of `Cc1ccc(S(=O)(=O)NC(=O)NN2CCCCCC2)cc1`, the activation in [1] is 0.188% (inactive); in test [11], -1.16% (inactive). Further, the Potency entry in [2], in test [14], in test [9], in test [16] and in test [17] was “inactive” throughout. Besides, the viability change in [2] was -3.67%. The molecule was called inactive in test [3], in test [4], in test [5], in test [6], in [7] and in test [8]. Moreover, the result in test [15] and in [13] was inactive. Besides, the max response in [12] was determined as 47.3%.
In the case of `O=C(O)CCCCCCCC(=O)O`, the activation in [1] was -3.19% (inactive). Besides, the Potency result in test [2], in test [14] and in [9] was “inactive” each time. Moreover, the viability change in test [2] stood at 9.01%. In addition, the outcome in test [3], in test [4], in test [5], in test [6], in [7] and in test [8] was inactive.
With `COc1cc(Cc2cnc(N)nc2N)cc(OC)c1OC`, the activation in test [1] was 0.312% (inactive); in test [11], -1.11% (inactive). The Potency result in test [2], in test [14], in [9], in [16] and in [17] was “inactive” in each case. In [2], the viability change was found to be 1.71%. Besides, the call in [3], in test [4], in test [5], in test [6], in test [7] and in test [8] was inactive. The result in test [15] and in test [13] was inactive. For the same molecule, the max response in test [12] was 38%.
